# About 83,000 compounds went through this panel and 20% of them were active in at least one assay; those are over-represented in the sample as a whole.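 Plates (96-well) were seeded with cells, treated with compound at one concentration, and incubated for 48 hours before percent growth was determined.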 Values without a mark were called inactive. Active and inactive are the calls of the source.
# Tested on: HT29 colon
# Experiment: NCI-60 one-dose screen, 48 h (100 = growth as untreated, 0 = no growth, -100 = all killed)
# Details: 10 µM unless noted
# Description: Growth inhibition of the HT29 human tumor cell line is measured as a screen for anti-cancer activity. Cells are grown in 96 well plates and exposed to the test compound for 48 hours. Compounds are tested at a single concentration, which is 10^-5 M for most compounds. The reported endpoint is percent growth (GI% or GIPRCNT), where numbers from 0 - 100% represent growth inhibition, and numbers from -100% - 0 represent cell death. For example, a value of 40 represents 60% growth inhibition. A value of 0 means no net growth occurred over the course of the experiment. A value of -40 indicates 40% of cells at the beginning of the experiment died by the end of the experiment. A value of -100 means all cells are dead at the end of the experiment.
# NCI-60 Human Tumor Cell Lines Screen was performed using the standard one-dose NCI protocol, which is described in more detail at https://dtp.cancer.gov/discovery_development/nci-60/default.htm.
# Compounds with GIPRCNT values below 10 were considered active. Activity score was based on GIPRCNT using the following formula: […]
# Score is 0 for GIPRCNT values of 100 or above, 50 for GIPRCNT values of 0, and 100 for GIPRCNT values of -100.
row,SMILES,growth
1,NS(=O)(=O)c1ccc(Nc2nc(O)c(/C=C3\C=Nc4ccccc43)s2)cc1,114%
2,COc1cccc(-c2nc3sccn3c2-c2ccnc(NCCNC(=O)c3ccccc3)n2)c1,53.5%
3,CN(CCNCc1ccccn1)CCNCc1ccccn1,7.47% (active)
4,COc1cc(/C=C/C(=O)c2c(C)n([O-])c3cc(C)c(C)cc3[n+]2=O)cc(OC)c1OC,70.6%
5,O=C1OC(c2ccc(-c3ccccc3)cc2)=C/C1=C/C=C/c1ccccc1,113%
6,C/C(=N/O)c1ccc(NC(=O)Cn2nc(-c3ccc(Cl)cc3)nc2N)cc1,86.8%
7,COC(=O)c1oc2c(C(C)=O)c(OCCCN(C)C)ccc2c1C,69.1%
8,Nc1nc2ccc(CNc3ccc(C(=O)NC(CC(=O)O)C(=O)O)cc3)cc2c(=O)[nH]1 (stereo not given),18.6%
9,C=CCn1c(SCC(=O)Nc2ccc(C(=O)/C=C/c3cc(OC)c(OC)c(OC)c3)cc2)nnc1-c1ccc(OC)cc1,-27.9% (active)
10,CCc1cccc(C)c1NC(=O)c1sc2nc3c(cc2c1N)CCCCC3,8.55% (active)
11,COc1ccc(C2=NN(C(=O)COc3ccc(Cl)cc3)C(O)(c3cc(F)c(Cl)cc3Cl)C2)cc1OC (stereo not given),-75.9% (active)
12,N#CC(C#N)=C(C#N)c1c[nH]c2ccccc12,80.4%
13,COc1cc2ncnc(Oc3ccc(NC(=O)Nc4ccc(CN5CCOCC5)c(C(F)(F)F)c4)c4ccccc34)c2cc1OC,14.2%
14,NS(=O)(=O)c1ccc(CCN2C(=O)/C(=C\c3ccc(Cl)cc3)C=C2c2ccc(Oc3ccccc3)cc2)cc1,65.4%
15,O=S(=O)(Nc1cccc2cc(OS(=O)(=O)c3ccccc3)ccc12)c1ccccc1,19.2%
16,O=[N+]([O-])c1cccc(C2c3ccccc3Oc3ccccc32)c1,85.1%
17,COc1cccc(-c2nc3sccn3c2-c2ccnc(NCCNC(=O)Nc3cccc(C(F)(F)F)c3)n2)c1,44.1%
18,COc1ccc(C(=O)NC(=O)Nc2ccc3c(c2)NC(=O)/C3=C\c2[nH]c(C)c(C(=O)O)c2C)c(F)c1,16.5%
19,Clc1ccc2c(c1)nnn1c3ncccc3c(Br)c21,93.8%
20,C=C1C(=O)O[C@H]2[C@H]1CC/C(COC(=O)OC/C1=C/CC[C@@]3(C)O[C@H]3[C@H]3OC(=O)[C@@H](CN(C)C)[C@@H]3CC1)=C\CC[C@@]1(C)O[C@@H]21,-8% (active)

row,SMILES,growth
1,C=CCOc1ccc(/C(Cl)=N/N=C(\Cl)c2cc(OC)c(OC)c(OC)c2)cc1,53.2%
2,COc1cc2nc(C(=O)N3CCCCC3)cc(Nc3ccccc3)c2cc1OC,104%
3,O=C(Cn1c2ccccc2c2ccncc21)N/N=C/c1c[nH]c2ccccc12,44.2%
4,COc1cc(NS(=O)(=O)c2ccc(N)cc2)ncn1,120%
5,COc1ccccc1N1CCN(CC(O)COc2c(Br)c(Br)c(Br)c3c2OC(C)(C)C3)CC1 (stereo not given),5.44% (active)
6,Cc1ccc2c(C3C(C#N)=C(N)Oc4cc5ccccc5cc43)cc(=O)oc2c1 (stereo not given),6.66% (active)
7,Clc1ccc(CN2COc3c(ccc4cccnc34)C2)cc1Cl,30.3%
8,C/C(=N/NC(=O)Cn1c2ccccc2c2ccncc21)c1cccs1,89.5%
9,C=C1C(=O)O[C@H]2[C@H]1CC/C(CNC(=O)/C1=C/CC[C@@]3(C)O[C@H]3[C@H]3OC(=O)C(=C)[C@@H]3CC1)=C\CC[C@@]1(C)O[C@@H]21,95.4%
10,CN1C(=O)C2(NN=C(c3cccc4ccccc34)S2)c2ccccc21 (stereo not given),50.8%
11,FC(F)(F)c1cn(CC2CNC2)c2ncnc(Cl)c12,92.2%
12,Cc1ccn2cc(Cc3cc(=O)oc4c3ccc3ccccc34)c(=O)nc2c1,87.8%
13,COc1ccc2c(c1)OC(N)=C(C#N)C2c1ccc(F)c(F)c1 (stereo not given),3.2% (active)
14,Cc1c(NC(=O)c2sc3nc4c(cc3c2N)CN(Cc2ccccc2)CC4)cccc1C(F)(F)F,12.2%
15,Cc1ccc(=O)n(-c2ccc(Br)cc2F)c1,107%
16,COc1ccc2c(c1)O/C(=C/c1ccc(OCC(=O)Nc3ccc(S(N)(=O)=O)cc3)cc1)C2=O,102%
17,COc1cc(NC(C)CCCN2C(=O)c3ccccc3C2=O)c2ncccc2c1OC (stereo not given),101%
18,O=c1c2ccccc2sc2c(NCCCNCCO)nc3ccccc3c12,-47.3% (active)
19,COc1cc(NC(=O)C#Cc2ccccc2)c(OC)cc1Cl,29.3%
20,O=C(Nc1ccc(F)cc1)Nc1ccc(Br)c(C(F)(F)F)c1,6.61% (active)
